# Tests used:
# Assay in all cases: DAPPL (digital affinity profiling via proximity ligation, sequencing); 10 mM Tris-HCl pH 7.5, 50 mM NaCl, 1 mM DTT, 4% glycerol, room temperature, 30 min; GST-TFs on glutathione beads, 16-mer random dsDNA library, 0.1% formaldehyde crosslink after washing; high values mean tight binding
# FLI1 = target: T1, FLI1 (Homo sapiens, UniProt Q01543 1-452); details: protein: recombinant; tags: N-terminal GST; dsDNA, one strand shown
# T1 sequence: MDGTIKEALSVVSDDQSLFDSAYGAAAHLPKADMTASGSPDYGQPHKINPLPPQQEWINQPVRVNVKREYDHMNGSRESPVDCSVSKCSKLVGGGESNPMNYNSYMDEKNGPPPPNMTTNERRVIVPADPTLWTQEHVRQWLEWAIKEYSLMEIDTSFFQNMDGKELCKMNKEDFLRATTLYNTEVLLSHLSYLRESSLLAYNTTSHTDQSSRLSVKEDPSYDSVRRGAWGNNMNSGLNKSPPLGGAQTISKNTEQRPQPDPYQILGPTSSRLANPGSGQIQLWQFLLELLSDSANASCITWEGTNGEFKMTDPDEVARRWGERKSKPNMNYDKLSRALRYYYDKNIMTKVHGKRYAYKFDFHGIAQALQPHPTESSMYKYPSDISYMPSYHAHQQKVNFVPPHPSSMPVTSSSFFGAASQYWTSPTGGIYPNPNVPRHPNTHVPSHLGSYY
# How it was run: (§1)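 Pools were built from human transcription factors expressed in yeast as GST fusions, captured on glutathione beads and DNA-barcoded, along with a tag-only sample. Incubation with 200 nmole of a 16-mer random double-stranded DNA library lasted 30 min at room temperature in Tris/NaCl/DTT/glycerol buffer, and was followed by washing, 0.1% formaldehyde crosslinking, proximity ligation, PCR amplification and Illumina NextSeq500 sequencing. Binding signal is the quotient of each hexamer's read frequency for a factor and its frequency for the tag-only sample.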
# ELK1 = target: T2, ELK1 (Homo sapiens, UniProt P19419 1-428); details: protein: recombinant; tags: N-terminal GST; dsDNA, one strand shown
# T2 sequence: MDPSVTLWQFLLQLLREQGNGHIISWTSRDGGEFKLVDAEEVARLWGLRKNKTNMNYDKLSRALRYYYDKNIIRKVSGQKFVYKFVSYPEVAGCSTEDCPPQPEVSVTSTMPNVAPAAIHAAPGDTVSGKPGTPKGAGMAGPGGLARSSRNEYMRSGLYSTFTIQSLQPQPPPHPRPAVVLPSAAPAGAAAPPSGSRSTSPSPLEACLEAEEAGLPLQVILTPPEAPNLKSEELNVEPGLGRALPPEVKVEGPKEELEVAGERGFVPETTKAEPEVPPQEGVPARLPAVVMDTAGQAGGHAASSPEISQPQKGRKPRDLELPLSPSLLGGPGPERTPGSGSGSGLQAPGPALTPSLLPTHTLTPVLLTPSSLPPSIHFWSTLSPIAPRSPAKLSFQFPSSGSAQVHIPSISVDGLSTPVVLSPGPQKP
# How it was run: as §1
# GABPA = target: T3, GABPA (Homo sapiens, UniProt Q06546 1-454); details: protein: recombinant; tags: N-terminal GST; dsDNA, one strand shown
# T3 sequence: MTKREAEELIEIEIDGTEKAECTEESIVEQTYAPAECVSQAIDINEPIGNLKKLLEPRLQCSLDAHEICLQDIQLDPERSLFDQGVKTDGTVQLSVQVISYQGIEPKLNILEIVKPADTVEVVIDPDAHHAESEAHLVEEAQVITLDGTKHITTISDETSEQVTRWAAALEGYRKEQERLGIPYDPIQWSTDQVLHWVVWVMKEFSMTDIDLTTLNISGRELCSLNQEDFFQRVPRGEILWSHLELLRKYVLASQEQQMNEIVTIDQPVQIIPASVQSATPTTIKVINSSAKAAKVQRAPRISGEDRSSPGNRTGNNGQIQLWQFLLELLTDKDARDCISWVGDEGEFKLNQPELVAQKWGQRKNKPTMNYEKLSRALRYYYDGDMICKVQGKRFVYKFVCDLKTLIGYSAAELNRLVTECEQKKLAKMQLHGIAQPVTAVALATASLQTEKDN
# How it was run: as §1
# ERG = target: T4, ERG (Homo sapiens, UniProt P11308 1-479); details: protein: recombinant; tags: N-terminal GST; dsDNA, one strand shown
# T4 sequence: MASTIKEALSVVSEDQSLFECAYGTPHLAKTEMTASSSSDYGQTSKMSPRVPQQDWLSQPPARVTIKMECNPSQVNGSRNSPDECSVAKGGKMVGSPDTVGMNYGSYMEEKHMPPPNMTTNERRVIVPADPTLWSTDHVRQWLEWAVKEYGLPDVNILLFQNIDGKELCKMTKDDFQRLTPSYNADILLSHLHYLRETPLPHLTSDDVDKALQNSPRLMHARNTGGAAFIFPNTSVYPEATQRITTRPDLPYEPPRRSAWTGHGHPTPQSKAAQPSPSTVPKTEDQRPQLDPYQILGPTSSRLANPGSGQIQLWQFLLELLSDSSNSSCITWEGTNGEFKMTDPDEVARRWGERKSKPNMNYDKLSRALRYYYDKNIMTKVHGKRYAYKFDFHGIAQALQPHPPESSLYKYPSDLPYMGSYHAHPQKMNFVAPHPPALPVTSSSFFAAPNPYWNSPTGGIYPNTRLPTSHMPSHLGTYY
# How it was run: as §1
# ELF1 = ELF1 (Homo sapiens, UniProt P32519 1-619); details: protein: recombinant; tags: N-terminal GST; dsDNA, one strand shown
# How it was run: as §1
# EHF = target: T5, EHF (Homo sapiens, UniProt Q9NZC4 1-300); details: protein: recombinant; tags: N-terminal GST; dsDNA, one strand shown
# T5 sequence: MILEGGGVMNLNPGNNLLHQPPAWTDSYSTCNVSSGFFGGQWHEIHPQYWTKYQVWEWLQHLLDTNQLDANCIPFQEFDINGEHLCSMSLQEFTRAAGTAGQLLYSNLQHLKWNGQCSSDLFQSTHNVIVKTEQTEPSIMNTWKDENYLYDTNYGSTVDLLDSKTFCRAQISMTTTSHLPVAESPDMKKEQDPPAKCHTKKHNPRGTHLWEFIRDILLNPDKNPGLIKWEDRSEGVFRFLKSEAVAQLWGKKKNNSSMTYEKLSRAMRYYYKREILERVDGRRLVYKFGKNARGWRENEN
# How it was run: as §1
# SPI1 = SPI1 (Homo sapiens, UniProt P17947 1-270); details: protein: recombinant; tags: N-terminal GST; dsDNA, one strand shown
# How it was run: as §1
# SPIB = SPIB (Homo sapiens, UniProt Q01892 1-262); details: protein: recombinant; tags: N-terminal GST; dsDNA, one strand shown
# How it was run: as §1
# ELK3 = target: T6, ELK3 (Homo sapiens, UniProt P41970 1-407); details: protein: recombinant; tags: N-terminal GST; dsDNA, one strand shown
# T6 sequence: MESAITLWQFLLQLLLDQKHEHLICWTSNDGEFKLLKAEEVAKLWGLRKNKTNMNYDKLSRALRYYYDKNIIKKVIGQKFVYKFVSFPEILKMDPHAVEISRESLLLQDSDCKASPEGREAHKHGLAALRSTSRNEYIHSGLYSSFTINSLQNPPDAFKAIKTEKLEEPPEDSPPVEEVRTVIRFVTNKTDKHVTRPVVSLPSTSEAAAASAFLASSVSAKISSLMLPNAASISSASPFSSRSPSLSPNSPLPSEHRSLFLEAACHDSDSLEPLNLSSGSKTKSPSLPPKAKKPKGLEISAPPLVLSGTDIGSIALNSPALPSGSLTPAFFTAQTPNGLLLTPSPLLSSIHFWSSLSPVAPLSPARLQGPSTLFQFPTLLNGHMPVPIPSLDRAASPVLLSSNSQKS
# How it was run: as §1
# FEV = target: T7, FEV (Homo sapiens, UniProt Q99581 1-238); details: protein: recombinant; tags: N-terminal GST; dsDNA, one strand shown
# T7 sequence: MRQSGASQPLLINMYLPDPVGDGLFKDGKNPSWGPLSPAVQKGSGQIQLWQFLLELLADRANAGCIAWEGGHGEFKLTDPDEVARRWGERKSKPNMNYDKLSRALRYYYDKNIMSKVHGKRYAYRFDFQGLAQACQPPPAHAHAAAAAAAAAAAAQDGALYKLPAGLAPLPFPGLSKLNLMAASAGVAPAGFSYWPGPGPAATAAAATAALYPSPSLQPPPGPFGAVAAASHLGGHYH
# How it was run: as §1
# ETV5 = ETV5 (Homo sapiens, UniProt P41161 1-510); details: protein: recombinant; tags: N-terminal GST; dsDNA, one strand shown
# How it was run: as §1
# HSF1 = HSF1 (Homo sapiens, UniProt Q00613 1-529); details: protein: recombinant; tags: N-terminal GST; chain copies: 3; dsDNA, one strand shown
# How it was run: as §1
# SPIC = target: T8, SPIC (Homo sapiens, UniProt Q8N5J4 1-248); details: protein: recombinant; tags: N-terminal GST; dsDNA, one strand shown
# T8 sequence: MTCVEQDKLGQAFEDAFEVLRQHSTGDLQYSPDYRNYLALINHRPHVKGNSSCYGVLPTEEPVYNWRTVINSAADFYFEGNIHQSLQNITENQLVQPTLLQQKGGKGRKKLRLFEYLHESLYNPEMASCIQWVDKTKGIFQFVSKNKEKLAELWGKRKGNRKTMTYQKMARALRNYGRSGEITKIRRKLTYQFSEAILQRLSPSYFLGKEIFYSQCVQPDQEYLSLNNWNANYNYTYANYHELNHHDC
# How it was run: as §1
# ELF4 = ELF4 (Homo sapiens, UniProt Q99607 1-663); details: protein: recombinant; tags: N-terminal GST; dsDNA, one strand shown
# How it was run: as §1
# ELK4 = target: T9, ELK4 (Homo sapiens, UniProt P28324-2 1-405); details: protein: recombinant; tags: N-terminal GST; dsDNA, one strand shown
# T9 sequence: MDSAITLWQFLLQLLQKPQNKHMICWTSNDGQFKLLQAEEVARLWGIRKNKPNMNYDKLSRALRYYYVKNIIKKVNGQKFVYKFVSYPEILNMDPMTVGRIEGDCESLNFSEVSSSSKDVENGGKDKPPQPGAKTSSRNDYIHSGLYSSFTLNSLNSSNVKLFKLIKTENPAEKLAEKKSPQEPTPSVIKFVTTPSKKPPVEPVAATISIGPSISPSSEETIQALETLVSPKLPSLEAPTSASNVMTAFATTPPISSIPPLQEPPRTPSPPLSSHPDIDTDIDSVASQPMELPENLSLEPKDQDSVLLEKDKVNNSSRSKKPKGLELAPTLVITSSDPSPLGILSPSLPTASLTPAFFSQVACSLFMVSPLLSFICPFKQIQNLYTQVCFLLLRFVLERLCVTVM
# How it was run: as §1
# ETV2 = target: T10, ETV2 (Homo sapiens, UniProt O00321 1-342); details: protein: recombinant; tags: N-terminal GST; dsDNA, one strand shown
# T10 sequence: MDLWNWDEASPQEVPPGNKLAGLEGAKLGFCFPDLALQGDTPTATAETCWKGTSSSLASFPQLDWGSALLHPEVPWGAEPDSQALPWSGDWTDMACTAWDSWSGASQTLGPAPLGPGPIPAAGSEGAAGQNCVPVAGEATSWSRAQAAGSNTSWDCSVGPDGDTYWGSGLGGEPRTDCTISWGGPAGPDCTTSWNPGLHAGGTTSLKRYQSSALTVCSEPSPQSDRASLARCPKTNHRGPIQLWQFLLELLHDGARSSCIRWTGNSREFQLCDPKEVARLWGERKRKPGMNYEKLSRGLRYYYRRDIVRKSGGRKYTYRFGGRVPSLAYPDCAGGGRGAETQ
# How it was run: as §1
# ELF3 = target: T11, ELF3 (Homo sapiens, UniProt P78545 1-371); details: protein: recombinant; tags: N-terminal GST; dsDNA, one strand shown
# T11 sequence: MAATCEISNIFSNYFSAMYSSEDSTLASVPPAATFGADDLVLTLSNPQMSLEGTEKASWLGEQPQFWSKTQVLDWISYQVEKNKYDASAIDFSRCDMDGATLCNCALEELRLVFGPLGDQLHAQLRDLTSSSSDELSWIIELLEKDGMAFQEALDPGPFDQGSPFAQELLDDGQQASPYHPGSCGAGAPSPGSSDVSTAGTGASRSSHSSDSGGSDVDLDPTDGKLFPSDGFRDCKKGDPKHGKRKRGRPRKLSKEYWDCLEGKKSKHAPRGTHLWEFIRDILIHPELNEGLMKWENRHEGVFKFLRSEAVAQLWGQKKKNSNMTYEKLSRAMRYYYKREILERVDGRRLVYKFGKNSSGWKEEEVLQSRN
# How it was run: as §1
# CRX = CRX (Homo sapiens, UniProt O43186 1-299); details: protein: recombinant; tags: N-terminal GST; dsDNA, one strand shown
# How it was run: as §1
# ETV1 = ETV1 (Homo sapiens, UniProt P50549 1-477); details: protein: recombinant; tags: N-terminal GST; dsDNA, one strand shown
# How it was run: as §1
# Sequence of ETV1 (P50549 whole entry): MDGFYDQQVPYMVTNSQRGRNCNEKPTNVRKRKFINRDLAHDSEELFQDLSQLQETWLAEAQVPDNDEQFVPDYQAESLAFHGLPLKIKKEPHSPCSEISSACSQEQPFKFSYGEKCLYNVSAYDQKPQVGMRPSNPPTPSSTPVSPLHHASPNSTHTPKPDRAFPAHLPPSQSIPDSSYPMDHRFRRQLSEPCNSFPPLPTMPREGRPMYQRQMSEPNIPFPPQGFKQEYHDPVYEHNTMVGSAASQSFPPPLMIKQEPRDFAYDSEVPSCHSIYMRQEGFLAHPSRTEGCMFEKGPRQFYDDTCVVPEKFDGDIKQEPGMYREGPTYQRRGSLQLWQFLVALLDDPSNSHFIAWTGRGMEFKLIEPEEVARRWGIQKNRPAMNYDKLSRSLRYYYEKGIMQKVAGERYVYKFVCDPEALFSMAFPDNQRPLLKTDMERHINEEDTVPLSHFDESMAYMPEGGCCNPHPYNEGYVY
# Sequence of SPIB (Q01892 whole entry): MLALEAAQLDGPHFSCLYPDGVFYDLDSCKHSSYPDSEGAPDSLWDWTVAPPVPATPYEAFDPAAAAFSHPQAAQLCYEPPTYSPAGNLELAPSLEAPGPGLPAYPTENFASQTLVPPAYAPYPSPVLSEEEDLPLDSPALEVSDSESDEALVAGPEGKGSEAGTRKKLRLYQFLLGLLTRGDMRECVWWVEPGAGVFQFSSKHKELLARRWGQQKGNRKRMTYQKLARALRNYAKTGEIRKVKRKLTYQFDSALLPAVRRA
# Sequence of HSF1 (Q00613 whole entry): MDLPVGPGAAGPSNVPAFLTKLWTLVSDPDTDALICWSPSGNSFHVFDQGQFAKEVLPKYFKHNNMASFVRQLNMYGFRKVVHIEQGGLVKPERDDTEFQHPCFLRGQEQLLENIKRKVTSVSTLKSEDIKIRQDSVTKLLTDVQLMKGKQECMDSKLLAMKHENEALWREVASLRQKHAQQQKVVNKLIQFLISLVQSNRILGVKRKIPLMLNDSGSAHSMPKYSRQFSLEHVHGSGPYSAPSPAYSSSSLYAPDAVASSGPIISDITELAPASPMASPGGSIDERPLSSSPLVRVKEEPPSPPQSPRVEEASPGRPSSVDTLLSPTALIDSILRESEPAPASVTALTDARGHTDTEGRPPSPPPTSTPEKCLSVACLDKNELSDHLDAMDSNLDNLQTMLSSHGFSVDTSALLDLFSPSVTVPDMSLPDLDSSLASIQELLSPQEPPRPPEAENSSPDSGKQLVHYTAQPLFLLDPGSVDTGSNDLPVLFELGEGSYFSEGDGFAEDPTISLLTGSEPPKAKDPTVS
# Sequence of ELF4 (Q99607 whole entry): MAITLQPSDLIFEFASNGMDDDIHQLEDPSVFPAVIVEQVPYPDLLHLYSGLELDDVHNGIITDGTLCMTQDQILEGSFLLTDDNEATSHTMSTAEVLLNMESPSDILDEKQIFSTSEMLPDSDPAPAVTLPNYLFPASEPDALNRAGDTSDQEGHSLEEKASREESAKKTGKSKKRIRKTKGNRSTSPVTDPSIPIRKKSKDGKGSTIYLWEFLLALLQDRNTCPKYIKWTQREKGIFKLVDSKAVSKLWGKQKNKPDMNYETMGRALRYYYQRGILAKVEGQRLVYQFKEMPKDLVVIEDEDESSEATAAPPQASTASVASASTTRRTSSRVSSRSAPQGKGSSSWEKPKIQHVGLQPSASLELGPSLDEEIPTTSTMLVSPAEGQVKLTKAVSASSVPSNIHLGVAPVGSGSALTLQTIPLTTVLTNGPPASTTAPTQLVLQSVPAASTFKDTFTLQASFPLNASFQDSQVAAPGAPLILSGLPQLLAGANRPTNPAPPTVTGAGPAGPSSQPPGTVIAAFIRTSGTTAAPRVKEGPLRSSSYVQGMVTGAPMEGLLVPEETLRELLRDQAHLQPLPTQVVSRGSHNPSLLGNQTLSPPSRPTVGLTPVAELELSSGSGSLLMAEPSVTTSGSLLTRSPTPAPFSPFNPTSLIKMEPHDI
# Sequence of ETV5 (P41161 whole entry): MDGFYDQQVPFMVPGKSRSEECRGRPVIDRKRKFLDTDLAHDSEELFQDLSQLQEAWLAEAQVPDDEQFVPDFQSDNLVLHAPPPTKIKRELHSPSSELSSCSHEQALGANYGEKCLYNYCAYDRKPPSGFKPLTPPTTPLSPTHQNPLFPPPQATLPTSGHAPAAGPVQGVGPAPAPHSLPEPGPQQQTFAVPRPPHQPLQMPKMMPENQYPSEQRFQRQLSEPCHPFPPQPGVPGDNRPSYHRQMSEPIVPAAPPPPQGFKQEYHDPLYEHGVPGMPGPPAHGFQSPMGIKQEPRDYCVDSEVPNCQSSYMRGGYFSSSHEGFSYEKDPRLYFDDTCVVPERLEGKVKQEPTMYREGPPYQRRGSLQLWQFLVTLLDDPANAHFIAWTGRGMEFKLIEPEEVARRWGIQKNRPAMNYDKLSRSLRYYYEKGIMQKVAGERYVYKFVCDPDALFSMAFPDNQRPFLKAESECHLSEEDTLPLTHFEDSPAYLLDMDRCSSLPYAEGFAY
# Sequence of ELF1 (P32519 whole entry): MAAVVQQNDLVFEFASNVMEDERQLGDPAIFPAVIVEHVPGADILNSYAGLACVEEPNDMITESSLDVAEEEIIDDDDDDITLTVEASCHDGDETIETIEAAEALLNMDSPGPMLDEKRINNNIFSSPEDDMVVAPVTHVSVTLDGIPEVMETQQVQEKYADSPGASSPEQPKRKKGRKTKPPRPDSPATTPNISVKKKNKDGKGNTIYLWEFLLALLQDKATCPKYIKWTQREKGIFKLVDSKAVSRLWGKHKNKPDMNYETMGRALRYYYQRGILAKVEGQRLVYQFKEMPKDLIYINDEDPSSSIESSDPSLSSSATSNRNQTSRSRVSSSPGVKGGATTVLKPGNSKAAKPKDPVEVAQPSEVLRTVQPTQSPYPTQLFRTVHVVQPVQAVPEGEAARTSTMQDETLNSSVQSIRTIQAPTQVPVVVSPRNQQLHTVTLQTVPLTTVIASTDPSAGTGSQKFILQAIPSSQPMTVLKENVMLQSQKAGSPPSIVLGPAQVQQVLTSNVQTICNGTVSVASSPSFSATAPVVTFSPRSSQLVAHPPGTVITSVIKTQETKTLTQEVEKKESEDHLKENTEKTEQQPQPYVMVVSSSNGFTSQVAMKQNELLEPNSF
# Sequence of CRX (O43186 whole entry): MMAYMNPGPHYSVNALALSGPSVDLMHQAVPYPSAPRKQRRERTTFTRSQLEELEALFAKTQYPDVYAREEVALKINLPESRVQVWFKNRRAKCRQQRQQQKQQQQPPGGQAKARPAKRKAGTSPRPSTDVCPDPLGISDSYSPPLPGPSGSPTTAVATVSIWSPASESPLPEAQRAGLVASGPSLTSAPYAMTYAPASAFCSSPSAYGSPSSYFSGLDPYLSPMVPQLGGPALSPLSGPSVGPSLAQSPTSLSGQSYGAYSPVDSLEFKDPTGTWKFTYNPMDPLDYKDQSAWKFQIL
sequence,measurement,setting,value
AATGTC,binding signal,FLI1,"1.16 fold enrichment (6-mer frequency, TF over GST control)"
same,binding signal,ELK1,"1.21 fold enrichment (6-mer frequency, TF over GST control)"
same,binding signal,GABPA,"1.23 fold enrichment (6-mer frequency, TF over GST control)"
same,binding signal,ERG,"1.27 fold enrichment (6-mer frequency, TF over GST control)"
same,binding signal,ELF1,"1.22 fold enrichment (6-mer frequency, TF over GST control)"
same,binding signal,EHF,"1.29 fold enrichment (6-mer frequency, TF over GST control)"
same,binding signal,SPI1,"1.23 fold enrichment (6-mer frequency, TF over GST control)"
same,binding signal,SPIB,"1.25 fold enrichment (6-mer frequency, TF over GST control)"
same,binding signal,ELK3,"1.23 fold enrichment (6-mer frequency, TF over GST control)"
same,binding signal,FEV,"1.19 fold enrichment (6-mer frequency, TF over GST control)"
same,binding signal,ETV5,"1.23 fold enrichment (6-mer frequency, TF over GST control)"
same,binding signal,HSF1,"1.14 fold enrichment (6-mer frequency, TF over GST control)"
same,binding signal,SPIC,"1.41 fold enrichment (6-mer frequency, TF over GST control)"
same,binding signal,ELF4,"1.21 fold enrichment (6-mer frequency, TF over GST control)"
same,binding signal,ELK4,"1.32 fold enrichment (6-mer frequency, TF over GST control)"
same,binding signal,ETV2,"1.15 fold enrichment (6-mer frequency, TF over GST control)"
same,binding signal,ELF3,"1.36 fold enrichment (6-mer frequency, TF over GST control)"
same,binding signal,CRX,"1.04 fold enrichment (6-mer frequency, TF over GST control)"
same,binding signal,ETV1,"1.14 fold enrichment (6-mer frequency, TF over GST control)"
